Screens from PubChem.
The list is not random: actives were taken first. Their share in the collection is about 21%.
NS1 function inh: influenza NS1 inhibition. Potency, µM (series often up to 46.1 µM), inactives show at the top dose activity, positive = more growth. 0.4% of 270,000 active; calls by dose curve; also: potency is read from the fitted curve at half-maximal effect; actives are rising curves; nearly all actives have a fitted effect of over 50% in size
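Growth recovery, yeast-based: influenza A NS1 expressed in S. cerevisiae causes slow growth, and suppressors are detected by OD600. The parent strain without NS1 is used as positive control.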
CHX counter: counter-screen for Shiga toxin inhibitors: cycloheximide protein synthesis inhibition; cell reporter, cycloheximide protein synthesis inhibition counterscreen; max response, %; 12% of 300,000 active; AID 2314; in the data active = max response mostly above about 13%, no sharp cut-off; inactive = mostly below about 14%; also: read at 38.3 µM for the half of the compounds with a filed dose; 0% is about no effect
FBPA Giardia inh: blocks Giardia fructose-bisphosphate aldolase activity | Potency, µM (highest dose often 59.6 µM), inactives show at the top dose activity, negative = inhibition, usual class: inhibitors | purified Giardia FBPA | A8B2U2 | 0.71% of 290,000 active | AID 2451; also: potency is read from the fitted curve at half-maximal effect; % is scaled to controls: 0 for no effect and ±100 for the full control effect; nearly all actives have a fitted effect of over 55% in size
Target sequence (A8B2U2 whole entry, looked up): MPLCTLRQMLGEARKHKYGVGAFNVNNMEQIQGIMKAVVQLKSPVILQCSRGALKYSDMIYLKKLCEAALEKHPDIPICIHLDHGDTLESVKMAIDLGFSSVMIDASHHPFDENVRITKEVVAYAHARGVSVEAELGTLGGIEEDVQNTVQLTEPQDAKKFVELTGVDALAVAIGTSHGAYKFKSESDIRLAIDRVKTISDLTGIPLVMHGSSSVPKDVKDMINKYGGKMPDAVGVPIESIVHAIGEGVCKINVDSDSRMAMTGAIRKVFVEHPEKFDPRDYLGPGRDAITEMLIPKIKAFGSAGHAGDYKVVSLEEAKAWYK
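Giardia FBPA (40 nM reagent) was preincubated 10 min at RT with compound (up to 57.5 uM final), then substrate plus GAPDH/TPI/NAD/arsenate coupling system with diaphorase/resazurin was added; resorufin fluorescence (525/598 nm) was read after 20 min.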
Pf growth 96h: P. falciparum growth inhibition at 96 hour, primary screen for plastid delayed-death inhibitors; Potency, µM (top dose mostly 28.7 µM), inactives show at the highest dose activity change, negative = inhibition, hits mostly inhibitors; 6.9% of 320,000 active; P. falciparum luciferase reporter growth, 96 h; also: potency is read from the fitted curve at half-maximal effect; % is scaled to controls: 0 for no effect and ±100 for the full control effect
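Erythrocytes infected with luciferase-expressing P. falciparum were dispensed at 2% hematocrit and 0.05% parasitemia (final), then incubated with compounds 96 hours at 37 C in 5% CO2. Luminescence after detection reagent addition reported growth.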
Pf growth 48h: P. falciparum growth inhibition at 48 hours (one generation) | AID 504832 | 5.9% of 310,000 active | P. falciparum luciferase growth in erythrocytes, 48 h | Potency, µM (doses to about 28.7 µM), inactives show top-dose activity change, negative = inhibition, usual class: inhibitors; also: potency is read from the fitted curve at half-maximal effect; % is scaled to controls: 0 for no effect and ±100 for the full control effect
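Luciferase-expressing parasites in RBCs, 2% Hct / 0.1% parasitemia final; RPMI 1640 + 0.5% Albumax; 37 C, 5% CO2, one generation; luminescence read-out, lower signal = inhibition.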
Shiga inhibitor: blocks Shiga toxin action in Vero cells; inhibition, % at 38.7 µM; Vero cells, Shiga toxin protein synthesis inhibition reporter; AID 2315; 9.2% of 290,000 active; in the data active = inhibition mostly above about 28%, no sharp cut-off; inactive = mostly below about 43%; also: 0% is about no effect
* = called active by the depositor; ? = inconclusive; / = no result shown; + = active, no number; [ ] = another dose, or the depositor's remark. Unless noted, calls follow the shape of the dose curve; as a rule, active = well fitted curve in the direction sought with a large enough effect; inconclusive = small, poorly fitted or top-dose-only effect, or another doubt; inactive = no such curve, though single readings can be large; an effect the other way counts as inactive or inconclusive.

SMILES | NS1 function inh | CHX counter | FBPA Giardia inh | Pf growth 96h | Pf growth 48h | Shiga inhibitor
CN1CCN(CC(=O)Nc2nc3c(s2)CCCC3)CC1 | 0.3% | 21.0 | -0.3% | 24.7% | 14.5% | 15.5
COc1ccc(NC(=O)N2CC3(CCN(C(=O)c4csnn4)CC3)C2)cc1 | / | / | -0.4% | / | / | /
COc1ccc(CCNC(=O)CSc2ccc(-c3ccncc3)nn2)cc1 | 2.1% | 8.3 | -0.1% | 30.9% | -28.8% | -6.4
CCc1cc2cccc(C)c2nc1SCC(=O)N1CCN(C(=O)c2ccco2)CC1 | -60.4% | -7.7 | 10.9% | 15.8% | -3.7% | -11.0
Cc1cccc(C)c1OCc1cc(C(=O)N(Cc2c(C)nn(C)c2C)C2CC2)no1 | -6.9% | -1.6 | -4.3% | -5.3% | -24.2% | 1.6
COc1ccc(C(C)NC(=O)CC23CC4CC(CC(C4)C2)C3)cc1 (stereo not given) | -84.1% | -1.0 | 12.4% | 1.2% | ? | /
COc1ccc(C(=O)NC(=C(Cl)Cl)S(=O)(=O)c2ccc(C)cc2)cc1 | 3.9% | 21.5* | / | 0.4% | 5.0% | 38.7
Cc1ccc(S(=O)(=O)N2CCOC23CCN(S(=O)(=O)c2cccs2)CC3)cc1 | / | / | / | -24.1% | -0.3% | /
COc1cc(C(C[N+](=O)[O-])c2c(C)cc3ccccn23)ccc1O (stereo not given) | -15.8% | -2.4 | -27.4% | ? | ? | -2.0
C/C(=N/Nc1ccc(C(=O)O)cc1)c1ccc(O)c(O)c1O | -10.4% | 51.5* | 7.06µM* | ? | 107.4% | 83.7*
COc1ccc(-c2sc3ccc(OC)cc3c2-c2ccc(OC)c(F)c2)cc1 | / | / | / | -15.2% | ? | /
CCOC(=O)c1ccc(NC(=O)c2nc(S(=O)(=O)Cc3ccccc3)ncc2Cl)cc1 | -2.4% | 14.4 | / | 1.4% | 35.6% | 7.9
O=C(CSc1nnc(Cc2ccccc2)o1)c1ccccc1 | -1.2% | 31.7* | -0.1% | ? | 26.0% | 24.3
c1ccc(CNc2ccnc(-c3ccoc3)n2)cc1 | / | / | -15.4% | / | / | /
O=C(NNS(=O)(=O)c1ccc([N+](=O)[O-])cc1)C(=O)Nc1cccc(C(=O)O)c1 | -9.0% | 8.1 | ? | 11.2% | 79.1% | 17.8
CSc1nc(NNC=O)cc(Oc2ccc(NC(C)=O)cc2)n1 | 16.8% | -1.2 | 0.7% | 1.9% | 26.3% | /
Cc1ccc(S(=O)(=O)c2nc(S(=O)(=O)c3ccc(C)cc3)c(N3CCN(CCO)CC3)s2)cc1 | -13.5% | -3.0 | / | -31.0% | 5.22µM* | -7.3
COc1ccc(CNc2nc(-c3ccc(N(C)C)cc3)nc3ccccc23)c(OC)c1 | / | / | 17.7µM* | / | / | /
O=C(COc1ccccc1)NNc1nc2ccccc2s1 | 0.3% | 33.8* | 4.5% | 29.5% | 25.5% | 63.4*
O=C(O)c1ccc2c(=O)n3c(nc2c1)/C(=C/c1cccc(Cl)c1Cl)CC3 | 2.6% | -1.6 | 12.3% | ? | ? | -5.7
CC1Cc2c(-c3ccccc3)nc3c(c2CO1)CN(CCOc1ccccc1)CC3 (stereo not given) | / | / | -9.4%[12.9 µM] | / | / | /
NS(=O)(=O)c1ccc(NC(=O)c2ccc(-c3ccccc3)cc2)cc1 | / | -1.7 | -4.2% | ? | -3.2% | -8.5
CN(CC(=O)Nc1ccc(Cl)c(C(F)(F)F)c1)C(=O)c1ccc2c(c1)NC(=O)CS2 | / | / | / | 43.1% | -16.8% | /
CCOc1cc(/C=C2\SC(=Nc3ccc(CC)cc3)NC2=O)ccc1OCC(=O)O | 3.4% | -3.2 | 12.7% | 4.3% | ? | -4.4
Cc1cc(=O)oc2c(C)c(OC(C)C(=O)NCc3ccccn3)ccc12 (stereo not given) | 1.2% | 7.0 | 17.5% | ? | ? | -15.3
SMILES | NS1 function inh | CHX counter | FBPA Giardia inh | Pf growth 96h | Pf growth 48h | Shiga inhibitor
COC(=O)c1ccc2nc(NC(=O)C(C)C)sc2c1 | / | 51.9* | 2.8% | 204.2% | 192.5% | 97.9*
COc1ccc(C(=O)Nc2cnc3ccccn3c2=O)cc1 | -2.1% | 45.7* | -2.8% | ? | 71.1% | 96.9*
Cc1ccc(Nc2nc(C(=O)N3CCC(C(=O)NCc4ccccc4)CC3)cs2)cc1 | -7.5% | 18.9* | 5.5% | ? | ? | 34.9*
C[C@@H]1NC(=O)C/C=C\[C@@H](C)[C@@H]2C=C[C@H](O)[C@@H](COC(=O)[C@H](C)NC(=O)C/C=C\[C@@H](C)[C@@H]3C=C[C@H](O)[C@@H](COC1=O)O3)O2 | / | / | -0.6%[12.9 µM] | / | / | /
O=C(c1ccccc1)c1c[nH]cc1-c1ccccc1 | -0.9% | -1.3 | -0.3% | 1.6% | 10.7% | 7.4
CN(C)c1ccc(-c2noc(C3CCN(S(=O)(=O)c4ccc(C(=O)O)cc4)CC3)n2)cc1 | -8.9% | / | / | / | / | /
O=C(Nc1ccc(Cl)c(-c2nc3ccccc3[nH]2)c1)c1ccc2c(c1)OCO2 | ? | 19.8* | -9.4% | ? | -5.4% | -39.7
Cc1cc(Cl)c2oc(C(=O)N(C)CC3CCOCC3)c(C)c2c1 | -20.9% | 38.2* | 0.4% | ? | 49.1% | 71.0*
COc1ccc(C)cc1N(CC(=O)N/N=C/c1ccccc1C(=O)O)S(=O)(=O)c1ccccc1 | / | 4.6 | 14.6% | ? | ? | -7.0
Cc1ccccc1CN1CCC(n2nccc2NC(=O)CCOc2ccccc2)CC1 | 8.3% | 2.1 | / | 4.15µM* | ? | -2.9
Cc1ccc(CCN2CC(C(=O)NCCN3CCOCC3)CC2=O)cc1 (stereo not given) | 0.6% | -4.8 | 5.1% | 11.7µM* | 12.9% | -8.6
N=C1CCCN1CC(=O)c1ccc(Br)cc1 | 1.6% | 45.6* | 4.5% | 46.0% | 54.3% | +
CC(c1ccon1)N(C)C(=O)CCc1nnc(CCCCc2ccccc2)o1 (stereo not given) | 0.1% | -0.3 | -1.5% | ? | -5.9% | 13.2
Cc1c(CN2CCC(CO)(CCOc3ccccc3)CC2)[nH]c2c(Cl)cccc12 | -0.5% | -1.9 | -0.4% | 12.8% | ? | -25.6
CCC(=O)Nc1ccc2c(c1)ncn2-c1ccccc1 | -2.6% | 33.4* | 2.5% | 16.3% | 53.7% | 85.4*
COCC(=O)n1nc(-c2ccccc2)nc1NCc1cccs1 | 0.2% | 33.2* | 2.0% | 27.9% | 25.9% | 62.6*
CC(C)(C)OC(=O)[C@H](Cc1ccccc1)NC(=O)c1nc[nH]c1C(=O)NC1CCN(C(=O)OC(C)(C)C)CC1 | 12.5% | 3.6 | ? | 3.29µM* | 4.65µM* | -13.8
CC(Nc1nc(N2CCNCC2)nc2ccccc12)c1ccccc1 (stereo not given) | / | 0.1 | 1.3% | 0.0% | 2.94µM* | -6.7
COc1ccccc1-n1c(COc2ccccc2-c2ccccc2)nnc1SCC(=O)c1c(N)n(C)c(=O)n(C)c1=O | 3.55µM* | -2.3 | -1.2% | ? | 16.6% | 4.9
COc1ccc(Oc2ncc3nc(-c4cccc(C#N)c4)c(=O)n(Cc4cccc(OC)c4)c3n2)cc1 | / | / | -0.2% | / | / | /
CC(C)(C)OC(=O)CNC(=O)c1nc[nH]c1C(=O)NCc1ccccc1 | 4.7% | -0.4 | -25.2% | 51.1% | 15.9% | -4.2
Cc1cccc([C@@H]2[C@@H]3C(=O)N(Cc4ccccc4)C(=O)[C@@H]3[C@]3(CC(C)C)C(=O)N(c4cccc(Br)c4)C(=O)N23)c1 | 4.9% | -1.8 | 2.2% | ? | ? | -1.4
O=C(O)c1cc(-c2ccc(/C=N/NC(=S)Nc3ccccc3)o2)ccc1Cl | 14.1% | 8.2 | 2.1% | 50.4% | 24.1% | 13.2
CC(OC(=O)c1ccc(NS(=O)(=O)c2ccc3[nH]c(=O)[nH]c3c2)cc1)C(=O)Nc1ccc(Cl)cc1 (stereo not given) | 13.4% | 5.0 | 2.4% | 0.586µM* | 0.828µM* | 19.6
